Measured values published in PubChem BioAssay (EPA / NIEHS).
Activity calls are given as the source filed them. Rule for the calls: active = hit-call score of the fitted dose curve at least 0.9, where 1 is the maximum; inactive = score below 0.9.

How the values were obtained:
Details in all cases: mRNA level, 48 h; actives raise or lower the signal
[1] = read-out: NAD(P)H dehydrogenase [quinone] 1 (NQO1), NQO1 (gene 1728); assay: LTEA_HepaRG_NQO1: Life Technologies and Expression Analysis (LTEA) Assay for NAD(P)H dehydrogenase [quinone] 1 (NQO1) using HepaRG (AID 2283526)
Procedure, shortened: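 Transcript induction or suppression is quantified by qRT-PCR in human HepaRG liver cells dosed for 48 hours. Eight half-log concentrations topping at 100 uM are used, with 0.5% DMSO as vehicle and baseline.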

[2] = read-out: Nuclear factor erythroid 2-related factor 2 (Homo sapiens) (UniProt Q16236); assay: LTEA_HepaRG_NFE2L2: Life Technologies and Expression Analysis (LTEA) Assay for Nuclear factor erythroid 2-related factor 2 (NFE2L2) Transcription Factor using HepaRG (AID 2283527)
Procedure, shortened: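 NFE2L2 transcript level was read by qRT-PCR (housekeeping ACTB/GAPDH/POLR2A normalisation) after 48 h chemical treatment of HepaRG in serum-free induction medium. Duplicate 8-point half-log curves, top 100 uM, 0.5% DMSO vehicle; up- or down-regulation fitted against vehicle.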

[3] = read-out: succinate dehydrogenase complex iron sulfur subunit B (SDHB), SDHB (gene 6390); assay: LTEA_HepaRG_SDHB: Life Technologies and Expression Analysis (LTEA) Assay for succinate dehydrogenase complex iron sulfur subunit B (SDHB) using HepaRG (AID 2283528)
Procedure, shortened: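 Readout is SDHB transcript level by qRT-PCR, normalised to three housekeeping genes and fitted bidirectionally against 0.5% DMSO vehicle. Human HepaRG cells were treated for 48 h at up to 100 uM.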

[4] = read-out: Signal transducer and activator of transcription 3 (Homo sapiens) (UniProt P40763); assay: LTEA_HepaRG_STAT3: Life Technologies and Expression Analysis (LTEA) Assay for Signal transducer and activator of transcription (STAT3) using HepaRG (AID 2283529)
Procedure, shortened: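 STAT3 transcript quantified by qRT-PCR against three housekeeping genes (ACTB, GAPDH, POLR2A), fitted both directions relative to DMSO. HepaRG cultures exposed 48 h to eight half-log concentrations, top 100 uM, 0.5% DMSO, serum-free induction medium.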

[5] = read-out: solute carrier (SLCO1B1), SLCO1B1 (gene 10599); assay: LTEA_HepaRG_SLCO1B1: Life Technologies and Expression Analysis (LTEA) Assay for solute carrier (SLCO1B1) using HepaRG (AID 2283530)
Procedure, shortened: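 Human HepaRG cultures treated for 48 h with an eight-concentration half-log series topping at 100 uM; SLCO1B1 measured by qRT-PCR and fitted bidirectionally relative to DMSO.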

[6] = read-out: sulfotransferase 2A1 (SULT2A1), SULT2A1 (gene 6822); assay: LTEA_HepaRG_SULT2A1: Life Technologies and Expression Analysis (LTEA) Assay for sulfotransferase 2A1 (SULT2A1) using HepaRG (AID 2283531)
Procedure, shortened: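 Gene-expression endpoint in a human liver cell line: SULT2A1 mRNA change after 48 h chemical treatment, curves fitted in both directions relative to 0.5% DMSO vehicle. Concentrations spanned eight half-log steps from 100 uM.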

[7] = read-out: Transforming Growth Factor (TGFB1), TGFB1 (gene 7040); assay: LTEA_HepaRG_TGFB1: Life Technologies and Expression Analysis (LTEA) Assay for Transforming Growth Factor (TGFB1) Transporter using HepaRG (AID 2283533)
Procedure, shortened: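 Eight-point concentration-response (max 100 uM, half-log) in HepaRG under serum-free induction conditions, 48 h. TGFB1 mRNA by qRT-PCR, housekeeping-normalized.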

TIMP1, TIMP1 (gene 7076) = assay: LTEA_HepaRG_TIMP1: Life Technologies and Expression Analysis (LTEA) Assay for TIMP1 using HepaRG (AID 2283534)
Procedure, shortened: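 TIMP1 induction or repression in HepaRG cells after 48 h chemical exposure (eight concentrations, highest 100 uM), assessed by normalized qRT-PCR with bidirectional fitting to DMSO controls.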

[8] = read-out: Tumor necrosis factor receptor 1 (TNFRSF1A), TNFRSF1A (gene 7132); assay: LTEA_HepaRG_TNFRSF1A: Life Technologies and Expression Analysis (LTEA) Assay for Tumor necrosis factor receptor 1 (TNFRSF1A) using HepaRG (AID 2283535)
Procedure, shortened: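 Assay uses 48 h chemical treatment of differentiated HepaRG monolayers, tested in duplicate at eight concentrations from 100 uM downward in 0.5% DMSO. mRNA is normalized to ACTB, GAPDH and POLR2A, with induction or suppression fitted relative to vehicle.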

Measured: AC50

Sequence of Nuclear factor erythroid 2-related factor 2 (Homo sapiens) (Q16236 whole entry, looked up): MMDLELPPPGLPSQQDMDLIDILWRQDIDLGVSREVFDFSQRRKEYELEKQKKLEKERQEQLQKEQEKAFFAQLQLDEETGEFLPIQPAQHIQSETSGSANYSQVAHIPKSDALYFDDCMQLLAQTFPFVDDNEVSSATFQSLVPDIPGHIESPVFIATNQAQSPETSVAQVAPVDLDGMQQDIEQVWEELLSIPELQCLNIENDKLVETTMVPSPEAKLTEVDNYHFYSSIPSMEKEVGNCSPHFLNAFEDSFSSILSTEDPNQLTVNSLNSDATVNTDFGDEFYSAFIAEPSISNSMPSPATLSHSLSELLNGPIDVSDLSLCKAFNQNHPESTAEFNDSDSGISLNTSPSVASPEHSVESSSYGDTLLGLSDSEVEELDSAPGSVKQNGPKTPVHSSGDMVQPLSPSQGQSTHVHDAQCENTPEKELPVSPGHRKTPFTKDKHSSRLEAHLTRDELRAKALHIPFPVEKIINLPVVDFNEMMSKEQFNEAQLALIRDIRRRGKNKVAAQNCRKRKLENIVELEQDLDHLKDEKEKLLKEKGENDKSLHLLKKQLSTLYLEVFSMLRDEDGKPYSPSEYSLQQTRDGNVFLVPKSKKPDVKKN
Sequence of Signal transducer and activator of transcription 3 (Homo sapiens) (P40763 whole entry, looked up): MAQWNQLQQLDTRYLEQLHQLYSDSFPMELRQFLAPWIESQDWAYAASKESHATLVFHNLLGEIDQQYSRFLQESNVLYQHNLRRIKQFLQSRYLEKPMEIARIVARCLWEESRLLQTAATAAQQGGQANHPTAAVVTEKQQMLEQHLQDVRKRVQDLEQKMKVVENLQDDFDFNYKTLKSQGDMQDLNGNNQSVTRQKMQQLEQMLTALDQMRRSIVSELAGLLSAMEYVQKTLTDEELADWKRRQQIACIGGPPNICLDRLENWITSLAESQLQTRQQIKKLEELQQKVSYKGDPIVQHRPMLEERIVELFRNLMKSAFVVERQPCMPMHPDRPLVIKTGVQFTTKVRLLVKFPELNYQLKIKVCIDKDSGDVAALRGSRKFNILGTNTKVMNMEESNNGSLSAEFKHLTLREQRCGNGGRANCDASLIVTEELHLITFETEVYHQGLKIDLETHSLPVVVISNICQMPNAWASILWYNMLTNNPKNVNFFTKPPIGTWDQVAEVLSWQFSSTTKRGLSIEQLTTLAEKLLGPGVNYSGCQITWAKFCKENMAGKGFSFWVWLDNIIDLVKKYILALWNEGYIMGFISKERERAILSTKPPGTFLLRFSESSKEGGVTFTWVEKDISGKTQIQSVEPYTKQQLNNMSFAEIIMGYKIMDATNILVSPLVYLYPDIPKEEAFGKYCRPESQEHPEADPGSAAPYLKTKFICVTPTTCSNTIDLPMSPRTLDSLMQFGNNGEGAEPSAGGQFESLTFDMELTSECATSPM

O=C(O)C(F)(F)C(F)(F)C(F)(F)C(F)(F)C(F)(F)C(F)(F)C(F)(F)C(F)(F)F
active: [2] 74.9 µM | [5] 90.8 µM | [6] 77.4 µM | [7] 73.5 µM
inactive: all other assays above

CC(C)(c1ccccc1)c1ccc(O)cc1
inactive: all assays above

Cc1cccc([N+](=O)[O-])c1
inactive: all assays above

Nc1ccc(-c2ccc(N)cc2)cc1
inactive: all assays above

O=S(=O)(O)C(F)(F)C(F)(F)C(F)(F)C(F)(F)F
inactive: all assays above

Cc1cc(O)ccc1Cl
inactive: all assays above

c1cc2ccc3cccc4ccc(c1)c2c34
inactive: all assays above

CCSC(=O)N(CC)C1CCCCC1
not listed: [7]
inactive: all other assays above

O=C(O)C(F)(F)C(F)(F)C(F)(F)C(F)(F)C(F)(F)F
active: [5] 9.92 µM
inactive: all other assays above

O=S(=O)(O)C(F)(F)C(F)(F)C(F)(F)C(F)(F)C(F)(F)C(F)(F)F
active: [2] 0.979 µM | [3] 8.54 µM
inactive: all other assays above

N#Cc1ccc(N(CC(N)=O)CC(F)(F)F)cc1C(F)(F)F
inactive: all assays above

C=CC(N)=O
inactive: all assays above

CCC(=O)O[C@H]1CC[C@H]2[C@@H]3CCC4=CC(=O)CC[C@]4(C)[C@H]3CC[C@]12C
active: [5] 12.6 µM
inactive: all other assays above

CCOC(=O)C(O)(c1ccc(Cl)cc1)c1ccc(Cl)cc1
inactive: all assays above

CCC(C)(c1ccc(O)cc1)c1ccc(O)cc1
inactive: all assays above

Cc1ccc(O)c(C)c1
inactive: all assays above

O=NN(c1ccccc1)c1ccccc1
active: [8] 80.2 µM
inactive: all other assays above

Oc1ccc(C(c2ccc(O)cc2)(C(F)(F)F)C(F)(F)F)cc1
active: [1] 78.9 µM | [6] 88.4 µM | [7] 76.5 µM
inactive: all other assays above

Clc1ccc(Cl)cc1
inactive: all assays above

Oc1ccc(Cl)cc1Cl
inactive: all assays above

COS(=O)(=O)OC
not listed: [5]
inactive: all other assays above

CC(C)C(=O)OCC(C)(C)C(OC(=O)C(C)C)C(C)C (stereo not given)
inactive: all assays above

C[C@]12CCC(=O)C=C1CC[C@@H]1[C@@H]2CC[C@]2(C)C(=O)CC[C@@H]12
active: [6] 15.2 µM
inactive: all other assays above

CCOP(=S)(OCC)SCSC(C)(C)C
active: [6] 10.4 µM
inactive: all other assays above

C=CC(=O)NCNC(=O)C=C
inactive: all assays above

CCCCCCCCCC[N+](C)(C)CCCCCCCCCC
active: [2] 75 µM | [6] 80.9 µM | TIMP1, TIMP1 (gene 7076) 10.3 µM | [8] 79.3 µM
inactive: all other assays above

Cc1ccccc1CO[C@@H]1C[C@@]2(C(C)C)CC[C@]1(C)O2
inactive: all assays above

Cc1ccccc1O
inactive: all assays above

CCC(C)c1cc([N+](=O)[O-])cc([N+](=O)[O-])c1O (stereo not given)
inactive: [2] | [7]
active: [1] 3.47 µM | [3] 0.656 µM | [4] 0.631 µM | [5] 2.32 µM | [6] 3.13 µM | TIMP1, TIMP1 (gene 7076) 2.51 µM | [8] 4.74 µM

CCC(C)(CC)c1cc(NC(=O)c2c(OC)cccc2OC)on1
active: [2] 14.9 µM | [7] 50 µM
inactive: all other assays above

CN(C)c1nc(=O)n(C2CCCCC2)c(=O)n1C
inactive: all assays above

O=C(O)C(F)(F)C(F)(F)C(F)(F)C(F)(F)C(F)(F)C(F)(F)C(F)(F)C(F)(F)C(F)(F)F
inactive: [1] | [2]
active: [3] 88.9 µM | [4] 79.3 µM | [5] 61.8 µM | [6] 35.7 µM | [7] 23.3 µM | TIMP1, TIMP1 (gene 7076) 91.7 µM | [8] 78 µM

CN(C)CCO
inactive: all assays above
